Each structure is given as a SMILES string. Values joined by “and” are separate entries in the source; they are usually repeats but may differ in a detail not shown here. Identical values can stand only once. Among all 420,000 compounds or so, about 64,000 (15%) were called active. Roughly 27% stayed inconclusive and do not appear here. Calls follow the shape of the dose curve; as a rule, active = well fitted inhibition curve with a large enough effect; inconclusive = small, poorly fitted or top-dose-only effect; inactive = flat fitted curve, though single readings scatter. Only a sample is shown. A call without a number means that no potency is given here.
Potency is read from the fitted curve at half-maximal effect.

The test in a line: qHTS for Inhibitors of human tyrosyl-DNA phosphodiesterase 1 (TDP1): qHTS in cells in absence of CPT. Also: nearly all actives have a fitted effect of over 55% in size. As to conditions: DT40 Tdp1-/- hTDP1 cells, no CPT, ATP luminescence, 48 h; activity change, negative = growth inhibition: at 46.2 µM (top of the series). Put shortly: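 A cellular qHTS used chicken DT40 cells lacking endogenous Tdp1 but carrying stably transfected human TDP1. Compounds were applied without camptothecin, and cell growth kinetics were judged by ATP-dependent luminescence after ≥48 hr.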
On the technique in general: qHTS replaces the single test concentration by a dilution series.
Turning to `CN(C)S(=O)(=O)c1ccc(N/C=C(\[N+](=O)[O-])S(=O)(=O)c2ccccc2)cc1`, the Potency result is “inactive”.

With `COc1ccc(C(=O)/C=C/c2cccnc2)c(OC)c1`, the Potency was 18.4 µM (active).

With `C[C@H]1CC[C@]2(O[C@@H](CCO)C[C@@H](O)[C@@H]2O)O1`, the Potency result is “inactive”.

For `N#Cc1c(-c2cccs2)nc(SCC(=O)c2ccc(Br)cc2)[nH]c1=O`, the Potency entry was “inactive”.

For `OC(CNCc1ccc2c(c1)OCO2)COc1ccccc1` (configuration not stated), the Potency entry was “inactive”.

Turning to `COc1ccc(C2OCC3(CO2)SC(=O)NC3=O)cc1OC` (configuration not stated), the Potency entry was “inactive”.

As for `CCC(=O)NNc1cc(=O)c2c(=O)n(C)c(=O)n(C)c2[nH]1`, the Potency result was “inactive”.

Consider `N#C/C(=C\c1ccccc1F)c1nc2ccccc2c(=O)[nH]1`, for which the Potency entry is “inactive”.

In the case of `CC1=NNC(=O)C1CC(=O)N/N=C/c1ccncc1` (configuration not stated), the Potency result was “inactive”.

Take `CNc1nc(-c2ccccc2)cc(-c2ccccc2)n1`: the Potency entry is “inactive”.

With `O=C(O)CSc1ccc(S(=O)(=O)N2CCCC2)cn1`, the Potency entry was “inactive”.

On to `Fc1ccc2[nH]c3c(N4CCN(Cc5ccc6c(c5)OCO6)CC4)ncnc3c2c1`, for which the Potency was 2.31 µM (active).

For the compound `Cc1c(NC(=O)CCCOc2ccccc2)cccc1[N+](=O)[O-]`, the Potency entry is “inactive”.

With `CCOc1ccccc1NC(=O)CCS(=O)(=O)c1cccc2nsnc12`, the Potency entry was “inactive”.

On to `Cn1c(=N)n(CC(O)c2cccs2)c2ccccc21` (configuration not stated), for which the Potency entry is “inactive”.

With `C[C@H](CO)N1C[C@H](C)[C@H](CN(C)C(=O)Nc2ccc3c(c2)OCO3)Oc2ncc(Br)cc2C1=O`, the Potency entry is “inactive”.

Turning to `Nc1cccc2c1C(=O)N(Cc1nnc(-c3ccccc3Br)o1)C2=O`, the Potency result was “inactive”.

For `O=C(CC(c1ccccc1)c1cc(Cl)ccc1O)NCCN1CCOCC1` (configuration not stated), the Potency result was “inactive”.

In the case of `COc1ccccc1N(C)S(=O)(=O)c1ccc(C(=O)NC2CCCCCC2)cc1`, the Potency is 23.1 µM (active).

On to `CCOC(=O)CN1C(=O)C(O)(CC(=O)c2ccccn2)c2ccccc21` (configuration not stated), for which the Potency was 4.11 µM (active).

Regarding `CCOc1ncccc1C(=O)OCC(=O)c1c[nH]c2ccccc12`, the Potency entry was “inactive”.

Consider `COC(=O)c1ccccc1Oc1c(F)c(F)nc(N2CCOCC2)c1F`, for which the Potency entry was “inactive”.

`O=c1[nH]c2ccccc2n1C1CCN(CCOc2ccccc2)CC1`: the Potency is 4.11 µM (active).

Take `O=C(Nc1cccc(S(=O)(=O)NC2=NCCC2)c1)C1CCCCC1`: the Potency result is “inactive”.

Consider `CCOc1cc(C)ccc1OCc1nnc(SCC(=O)Nc2cccc(C(=O)O)c2)n1-c1ccccc1`, for which the Potency entry is “inactive”.

Regarding `CC1=C(C)CC(C(=O)NC(C)CCc2ccccc2)C(C(=O)O)C1` (configuration not stated), the Potency result is “inactive”.

Consider `COc1cc(C(=O)Nc2ccc(-n3c(C)nc4ccccc4c3=O)cc2)cc(OC)c1OC`, for which the Potency is 18.4 µM (active).

Consider `O=C(NCc1cccnc1)c1cn(-c2ccccc2)nc1-c1cccs1`, for which the Potency result was “inactive”.

Regarding `CCCCn1c(N)c(N(Cc2ccccc2OC)C(=O)COc2cc(C)ccc2Cl)c(=O)[nH]c1=O`, the Potency result was “inactive”.

On to `NC(=O)C1(Nc2ccccc2Cl)CCCC1`, for which the Potency result is “inactive”.

As to `Cc1ccc(CNC(=O)C2(C(F)(F)F)C/C(=C\Cc3ccccc3)CCCO2)o1` (configuration not stated), the Potency is 11.6 µM (active).

Consider `CCOC(=O)c1c(N)sc(C(C)=O)c1C`, for which the Potency entry was “inactive”.

For `CCc1nc2cc(C(=O)NCC3CCS(=O)(=O)C3)cc(NC(=O)c3ccccc3OC)c2n1C` (configuration not stated), the Potency result was “inactive”.

Regarding `CC(=O)Nc1ccc(N2C(=O)CC(Sc3nccc(C)n3)C2=O)cc1` (configuration not stated), the Potency result is “inactive”.

As for `CCc1nn(CC(=O)NCC(C)c2ccccc2)c(=O)c2cc3occc3n12` (configuration not stated), the Potency entry is “inactive”.

Turning to `CC(=O)NC(CC(=O)Nc1nc(-c2ccccc2)c(C(C)=O)s1)c1ccccc1` (configuration not stated), the Potency result was “inactive”.

As to `c1ccc(-c2[nH]ncc2-c2nc3ccccc3[nH]2)cc1`, the Potency entry is “inactive”.

For `CC(C)(C)OC(=O)N1CCC(NC(=O)c2[nH]cnc2C(=O)N[C@@H](Cc2ccccc2)C(=O)OCc2ccccc2)CC1`, the Potency is 13 µM (active).

`CC(OC(=O)c1cccnc1Cl)C(=O)NC1CCCCC1` (configuration not stated): the Potency entry is “inactive”.

As for `CC(=O)c1c(C)[nH]c(C(=O)CN2C(=O)NC(C)(C)C2=O)c1C`, the Potency result is “inactive”.

In the case of `CNCC(O)CN1CCN(c2ccccc2OC)CC1` (configuration not stated), the Potency result was “inactive”.

For `CC(=O)Nc1ccc(NC(=O)CSc2nnc3c4cc(Br)ccc4n(C)c3n2)cc1`, the Potency result was “inactive”.

Turning to `N#C/C=C1\Sc2ccccc2C(=O)N1CC(=O)N1CCN(S(=O)(=O)c2ccccc2)CC1`, the Potency result was “inactive”.

With `COc1ccc(-n2c(-c3ccc(Cl)cc3)n[nH]c2=S)c(OC)c1`, the Potency entry is “inactive”.

In the case of `O=C(Nc1ccccc1Cl)/C(Cl)=C(\Cl)S(=O)c1ccccc1` (configuration not stated), the Potency is 0.206 µM (active).

Take `COc1ccccc1CNC(=O)C1CCN(S(=O)(=O)c2ccc3c(c2)OCCO3)CC1`: the Potency result is “inactive”.

As to `CCOc1ccccc1NC(=O)CN1CCN(S(=O)(=O)c2ccc(Br)cc2)CC1`, the Potency entry is “inactive”.

`CC(C)Oc1ccc(CN2CCC2(C)C(=O)NCc2ccc(C(F)(F)F)cc2)cc1` (configuration not stated): the Potency was 14.6 µM (active).

For the compound `COc1ccc(C(C#N)Nc2ccc(C)cc2)cc1` (configuration not stated), the Potency entry is “inactive”.

Regarding `COc1ccc(CCNC(=O)COC(=O)c2cnc(Cl)c(Cl)c2)cc1`, the Potency result is “inactive”.

For `O=C(CC(n1cncn1)C(Cl)(Cl)Cl)c1ccc([N+](=O)[O-])cc1` (configuration not stated), the Potency is 14.6 µM (active).

Consider `Cc1csc(SCC(=O)Nc2sccc2C#N)n1`, for which the Potency result is “inactive”.

With `O=c1[nH]c2ccccc2n2c(-c3ccccc3)nnc12`, the Potency was 18.4 µM (active) and 11.2 µM (active).

As to `CCc1nnc(NC(=O)c2ccco2)s1`, the Potency result is “inactive”.

On to `COc1ccccc1CNC(=O)COC(=O)c1sc(C)nc1C`, for which the Potency result was “inactive”.

Take `CCn1c(SCC(=O)N(C)C2CCS(=O)(=O)C2)nnc1-c1cccs1` (configuration not stated): the Potency entry was “inactive”.

In the case of `Cc1ccnc2nc(C(=O)OCC(=O)N(CC(C)C)CC(C)C)nn12`, the Potency result was “inactive”.

On to `CC(C)(C)OC(=O)N1CCC(C(=O)Nc2cccc(C(=O)NCCc3ccccc3)c2)CC1`, for which the Potency is 14.6 µM (active).

`CC1(C)Cc2ccccc2-c2c[nH]c(=O)n21`: the Potency entry is “inactive”.

Take `CC(=O)N1N=C(c2ccncc2)OC1(Cc1ccccc1)Cc1ccccc1`: the Potency is 8.2 µM (active).

In the case of `O=C(NCc1cccc(C(F)(F)F)c1)c1cccc(S(=O)(=O)N2CCN(Cc3ccccc3)CC2)c1`, the Potency was 18.4 µM (active).

Consider `CCOC(=O)CSc1nc2c(c(=O)n(C)c(=O)n2C)n1Cc1ccccc1F`, for which the Potency result is “inactive”.

For the compound `Cc1cc(OCC(=O)NCC(O)c2ccccc2)c2c(C)c(C)c(=O)oc2c1` (configuration not stated), the Potency result is “inactive”.

Consider `N/C(=N\OC(=O)/C=C/c1ccccc1)c1ccc(Br)cc1`, for which the Potency entry is “inactive”.

For `Cc1cccc(N(C(=O)c2ccc(CN3CCOCC3)o2)C(C(=O)NC2CCCCC2)c2ccc(F)cc2)c1` (configuration not stated), the Potency result is “inactive”.

Consider `O=C(COC(=O)CNC(=O)C1CCCCC1)Nc1cccc(F)c1`, for which the Potency result was “inactive”.

In the case of `Cn1cccc1C(C#N)c1ccccc1C#N` (configuration not stated), the Potency entry was “inactive”.

For the compound `CCN(CC)CCN(C(=O)c1ccc(S(=O)(=O)N2CCOCC2)cc1)c1nc2cc3c(cc2s1)OCCO3`, the Potency entry was “inactive”.

Regarding `O=C(O)C(F)(F)C(NCc1ccccc1)c1ccccc1` (configuration not stated), the Potency entry is “inactive”.

Consider `O=C(NCc1ccccc1Cl)c1csc2c1CCCCC2`, for which the Potency result was “inactive”.

For `CCN(CC)S(=O)(=O)c1ccc(N2CCOCC2)c(NC(=O)c2ccc(=O)n(C)n2)c1`, the Potency entry was “inactive”.

On to `O=C1Nc2cc(Cl)c(Cl)cc2N(O)N1c1cc(Cl)cc(Cl)c1`, for which the Potency result was “inactive”.

Turning to `CC(NC(=O)c1ccco1)C(=O)Nc1nc(-c2ccccn2)cs1` (configuration not stated), the Potency is 5.8 µM (active).

Regarding `Cc1ccc(C2(C)NC(=O)N(CC(=O)Nc3ccccc3C(=O)N3CCCCC3)C2=O)cc1` (configuration not stated), the Potency result is “inactive”.

For the compound `O=C(Nc1ccccc1)O/N=C1/CCCc2occc21`, the Potency result is “inactive”.

For `COc1cc(/C=N\NC(=O)c2nonc2N)c(OC)cc1Br`, the Potency was 29.1 µM (active).

With `CCOc1ccc(S(=O)(=O)N2CCN=C2Cc2ccccc2)cc1C`, the Potency entry is “inactive”.

Consider `Cc1cccc(-c2noc(CCC(=O)NC3CCCC3)n2)c1`, for which the Potency result was “inactive”.

As for `COc1ccc2oc(=O)c(C(=O)O)cc2c1`, the Potency result is “inactive”.

`Nc1nnc(SCn2nnc3ccccc3c2=O)s1`: the Potency entry is “inactive”.

On to `CNc1ncnc2ccc(-c3cccc(NS(C)(=O)=O)c3)cc12`, for which the Potency is 18.4 µM (active).

For the compound `CC(N)(C(=O)O)c1ccc(-c2nn[nH]n2)cc1` (configuration not stated), the Potency entry is “inactive”.

On to `O=C(OCC(=O)N1CCN(C(=O)c2ccco2)CC1)c1cccc(O)c1`, for which the Potency entry was “inactive”.

Consider `O=C(CN1CCN(S(=O)(=O)/C=C/c2ccccc2)CC1)Nc1ccc(N2CCOCC2)cc1`, for which the Potency entry is “inactive”.

Regarding `CN1CCN(c2ccc(S(=O)(=O)N3CCCCC3)cc2NC(=O)Cc2ccccc2F)CC1`, the Potency entry was “inactive”.

As for `CCc1ccc(CNC(=O)C2CCN(c3nn4cc(-c5ccc(F)cc5)nc4s3)CC2)cc1`, the Potency result was “inactive”.

For the compound `CC(=O)OC[C@@H]1CN(Cc2ccccc2)C[C@H](n2cnc3c(NCc4ccco4)ncnc32)O1`, the Potency entry is “inactive”.

On to `Cc1nc(SCC(=O)c2ccccc2)c([N+](=O)[O-])[nH]1`, for which the Potency entry is “inactive”.

Consider `Cc1cc([N+](=O)[O-])nn1CC(=O)Nc1ccc(Cc2ccncc2)cc1`, for which the Potency result was “inactive”.

Take `O=Cc1cn(CCOc2ccc(F)cc2)c2ccccc12`: the Potency was 11.6 µM (active).

For the compound `C=CCn1c(N)c(S(=O)(=O)c2cccs2)c2nc3ccccc3nc21`, the Potency result is “inactive”.

For the compound `COC(=O)c1c(OCc2ccc(F)cc2)cc(=O)n2c1CCN(Cc1ccc3cccnc3c1)CC2`, the Potency result is “inactive”.

Regarding `CSCCC(C(=O)NC1=NCCS1)N1C(=O)c2ccccc2C1=O` (configuration not stated), the Potency result is “inactive”.

For the compound `COCCNC(=O)c1ccc(Cn2c(SCC(=O)NCC3CCCO3)nc3ccc(Br)cc3c2=O)cc1` (configuration not stated), the Potency result is “inactive”.

`COc1cc(/C=C/CNC[C@H]2O[C@@H](n3cnc(C(N)=O)n3)[C@H](O)[C@@H]2O)ccc1O`: the Potency entry was “inactive”.

For `C=CCn1c(C)cc(C2=NNC(=NCC)SC2)c1C`, the Potency was 20.6 µM (active).

`O=C(NCC1CCCCC1)c1cc(S(=O)(=O)N2CCCCC2)ccc1N1CCOCC1`: the Potency result is “inactive”.

Regarding `Cc1ccccc1C(=O)NNC(=O)CN1C(=O)c2ccccc2C1=O`, the Potency entry was “inactive”.

Take `FC(F)(F)c1cccc(-c2cn[nH]c2C2CCCN(Cc3cccn3-c3ccccn3)C2)c1` (configuration not stated): the Potency entry was “inactive”.

`CC1Cc2ccccc2N1C1=CC(=O)CC(C)(C)C1` (configuration not stated): the Potency result is “inactive”.

For the compound `Cc1ccc(NC(=O)Cn2nnc3sc4c(c3c2=O)CCC(C)C4)cc1` (configuration not stated), the Potency entry was “inactive”.

`COc1cccc(CNC(=O)c2ccc3c(Cl)c4c(nc3c2)CCCC4)c1`: the Potency was 23.1 µM (active).

For `CC(NC(=O)c1cccc(S(=O)(=O)N2CCc3ccccc3C2)c1)c1ccco1` (configuration not stated), the Potency result is “inactive”.

For the compound `Cc1ccnc(NS(=O)(=O)c2ccc(NC(=O)c3ccc(S(=O)(=O)N(C)C)cc3)cc2)n1`, the Potency result is “inactive”.

Take `COc1ccc(CN2C(=O)C(NC(=O)c3cccc(C)c3)(C(F)(F)F)N=C2c2ccccc2)cc1` (configuration not stated): the Potency was 20.6 µM (active).

As to `CCN(CC)C(=O)c1nc[nH]c1C(=O)N(C)Cc1ccccc1`, the Potency result was “inactive”.

Regarding `CCC(=O)c1c[nH]c(C(=O)NCC2CCCO2)c1` (configuration not stated), the Potency entry was “inactive”.
